Assay results from PubChem BioAssay AID1259313 (Sanford-Burnham Center for Chemical Genomics, 2017).
Values joined by “and” are separate entries in the source; they are usually repeats but may differ in a detail not shown here. Equal entries are not always repeated. The whole screen tested about 340,000 compounds, of which about 8,500 (2.5%) were called active. Only a selection was taken, and actives are over-represented in it overall. A number with no mark means an inactive call.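 The calls were made as follows: active = melting temperature shift of at least 10% of the positive control shift, at one fixed dose; inactive = the rest.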

test system: Glutamate receptor ionotropic, NMDA 3A (GRIN3A) ligand-binding domain; experiment: NR3A LBD thermal stabilization by compounds – biophysical, differential scanning fluorimetry, uHTS, primary screen (AID 1259313); settings: at 25 µM, hits give high values, 0% = protein alone, 100% = glycine-bound protein

Structure (SMILES)	Tm shift relative to glycine control
O=C(Nc1ccccc1)c1cc2ccccc2[nH]1	20.5% (active)
C=CCOc1ccc(/C=C2\SC(=S)N(CCC(=O)O)C2=O)cc1	1.33%
CC1CC(C)CN(CC(=O)Nc2ccc(S(N)(=O)=O)cc2)C1 (configuration not stated)	10% (active)
CCOC(=O)c1c(C)oc2cc(Sc3ccccc3)c(O)c(O)c12	1.87%
O=C(O)c1cc2ccccc2c(=O)s1	-0.71%
CN(CCO)c1ccc(/C=N/Nc2nncc3ccccc23)cc1	3.23%
C=CCn1c(P(C)(=O)O)nc2ccccc21	-0.35% and 1.55%
CCOC(=O)c1ccc(NC(=O)c2nc[nH]c2C(=O)NCc2ccccc2)cc1	-1.27%
Brc1ccccc1CN1CCC(Cc2ccccc2)CC1	0.68%
Nc1ccccc1/C=N\N=C/c1ccccc1N	10.2% (active)
Cc1ccc(N(C(=O)C(F)(F)F)C(C(=O)NC2CCCCC2)c2ccncc2)cc1C (configuration not stated)	-1.17%
O=C(Nc1ccccc1)c1ccc2nsnc2c1	1.64%
COc1ccc(-c2ccc(CCC(=O)O)n2NC(=O)c2ccc(C(C)(C)C)cc2)cc1	-1.21%
CC(C)Cn1cnc2c(SCc3ccc(Cl)cc3)nc(N)nc21	-6.54%
CCc1nc(Nc2ccc(NC(C)=O)cc2)c2oc3ccccc3c2n1	10% (active)
COc1ccc(C)cc1S(=O)(=O)N(CC(=O)Nc1cccc([N+](=O)[O-])c1)c1ccc(C)cc1	17.5% (active)
CC(OC(=O)CNC(=O)c1cccc(F)c1)C(=O)NC1CCCCC1C (configuration not stated)	-0.43%
Cc1ccc2c(c1)N(CC(=O)N(Cc1ccccn1)Cc1ccco1)C(=O)C(C(C)C)O2 (configuration not stated)	0.17%
CN1CCN(c2ccccc2NC(=O)COc2ccc(C3CCCCC3)cc2)CC1	2.39%
CCOC(=O)N1CCN(S(=O)(=O)c2ccc(Br)cc2)CC1	-0.87%
CCOC(=O)C(C)Sc1nc2ccccc2c(=O)n1CC1CCCCC1 (configuration not stated)	15.7% (active)
CC1CCCC(NC(=O)c2cc(S(=O)(=O)N3CCCCC3)ccc2Cl)C1C (configuration not stated)	-1.61%
CCCCOc1ccc(NC(=O)[C@@H]2CCCN2C(=O)C2CCN(S(=O)(=O)c3ccc(C)cc3)CC2)cc1	0%
O=C(c1ccc[nH]c1=S)N1CCN(S(=O)(=O)c2ccc(Br)cc2Cl)CC1	-0.43%

Structure (SMILES)	Tm shift relative to glycine control
Cc1cc(O)cc(O)c1C(=O)Cc1cnn(-c2ccccc2)c1	13.1% (active)
COc1cc(CNC2CCCCC2)c(Br)cc1OC1CCCC1	-0.72%
Cn1c(=O)[nH]c(=O)c2c1nc(CN1CCN(c3ccccc3F)CC1)n2CCc1ccccc1	-1.61%
COc1cc(CC(=O)Nc2nc(-c3ccc(F)c(F)c3)cs2)cc(OC)c1OC	-3.34%
COC(=O)C1=C(Nc2ccc(C)cc2)C=C(C)C(C(=O)OC)C1c1ccc(F)cc1 (configuration not stated)	2.17%
Cc1noc(C)c1CSCC(=O)Nc1nc2ccc(Oc3ccccc3)cc2s1	0.97%
COC(=O)[C@]1(Cc2ccccc2)N[C@H](CN(C)S(=O)(=O)c2ccc(OC(F)(F)F)cc2)[C@@H]2C(=O)N(Cc3ccccc3)C(=O)[C@@H]21	18.1% (active)
CC(=O)N1CCN(CC(C)(C)NS(=O)(=O)c2ccc(C)cc2)CC1	1.96%
CC(=O)c1ccc(NC(=O)Nc2ccc([N+](=O)[O-])cc2C)cc1	7.59%
O=C(c1ccc(F)cc1)N1CCC(n2nnc3ccccc32)CC1	3.22%
Cn1c(Nc2cccc(Cl)c2)nc2ccccc21	8.46%
O=C(NCc1ccccc1Cl)C1CCN(S(=O)(=O)c2cccc3nonc23)CC1	2.6%
COc1ccccc1CNS(=O)(=O)c1ccc2c(c1)NC(=O)CS2	1.27%
Cn1c(C(=O)OC(C(=O)NC2CCCCC2)c2ccccn2)cc2sccc21 (configuration not stated)	-2.22%
CC(=O)/C(=N\Nc1ccc(Cl)cc1Cl)Sc1cccc2cccnc12	-8.55%
O=C(N/N=C/c1ccc([N+](=O)[O-])cc1)c1c[nH]c2ccccc12	26.3% (active)
O=C1OCCN1C(=O)[C@H]1[C@H](c2ccccc2)C(c2ccc(F)cc2)=NN1c1ccccc1	-6.51%
CSCCC(NS(=O)(=O)c1ccc(C)cc1)C(=O)N(C)CC(=O)Nc1ccccc1Br (configuration not stated)	0.34%
O=C(NCc1cccs1)c1cc(-c2ccccn2)nc2ccc(Br)cc12	-0.39%
O=C(N/N=C/c1c[nH]c2ccccc12)c1cc2ccccc2o1	28.7% (active)
O=C(O)CCCC(=O)Nc1ccccc1-n1ccnc1	-2.48%
CSCCC(NC(=O)c1ccccc1)C(=O)N1CCCCCCC1 (configuration not stated)	0.17%
CC(=O)c1c(C)[nH]c(C(=O)OCC(=O)Nc2c(C)n(C)n(-c3ccccc3)c2=O)c1C	0.41%
